Experimental findings from PubChem BioAssay AID602188 (Broad Institute, 2012) are described below.

Structures are written as SMILES. Measured potencies and affinities stand elsewhere. Results filed as inconclusive are left out. Active and inactive are the calls of the source.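 Rule for the calls: active = compounds whose fitted curve lowers viable cell signal, with half-maximal concentration at most twice the top tested dose; inconclusive = flat curve showing 30 to 70% toxicity, or poor fit; inactive = the rest.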

The experiment in a line: NIH-3T3 fibroblast cytotoxicity, dose response, cytotoxicity control for antifungal single agent project, cell-based, Alamar Blue, dry powder (AID 602188). (In general: Alamar Blue is a resazurin reagent that responds to reducing activity.)

For `NC(=O)c1cccc(C(=O)Nc2nc(-c3ccc4c(c3)CCCC4)cs2)c1`, the result was inactive.

For the molecule `CCOC(=O)N1C(=O)C2(CCCCC2)N(c2ccc(C)cc2)C1=S`, the molecule was classed as inactive.

In the case of `O=C(Nc1nc(-c2ccc3c(c2)CCCC3)cs1)c1ccccc1`, the outcome was inactive.

As for `O=C(Nc1nc(-c2ccccc2)cs1)c1ccc(Br)s1`, the result was inactive.
